This is a sample that favours compounds with a hit; in the whole collection about 4.1% have one here.
TWEAK-Fn14 inh: inhibitors of TWEAK-Fn14 signaling, primary screen, luciferase reporter cells, uHTS. AID 1159606, 2016. inhibition, % at 10 µM. TWEAK-stimulated Fn14 reporter cells, luciferase luminescence, 8 h. hit rate 2% among 360,000; in the data active means inhibition above about 50%
Shn3 3UTR inh: reduction of Shn3 3'UTR firefly luciferase signal, primary screen, Schnurri-3 inhibitor project, cell-based, Clone20 osteoblasts, set 2; Clone20 osteoblast Shn3 3'UTR firefly luciferase, 24 h; inhibition, % at 12.5 µM; hit rate 0.52% among 360,000;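 active means mean inhibition of at least 75% with every replicate also reaching 75%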;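 further: 0% = median of neutral control wells and 100% = pilot-screen positive control compound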
TRPM1 prom inh: inhibitors of MITF-dependent TRPM1 promoter reporter, primary screen, cell-based, SK-MEL-5, single point, luciferase; SK-MEL-5 TRPM1 promoter luciferase, 24 h; inhibition, % at 12.5 µM; hit rate 0.83% among 330,000;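 active means mean inhibition across replicates of 60% or more, whatever share of single replicates reaches that level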
Peg3 prom inh-1: Peg3 promoter-driven luciferase inhibitors, primary screen, cell-based, HeLa, luciferase luminescence; HeLa PEG-Prom luciferase reporter, overnight; inhibition, % at 20 µM; hit rate 1.7% among 360,000; AID 588405, 2011;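 active means inhibition of at least 50% at 20 µM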
TROY signal inh: inhibitors of TROY-driven NF-kB signaling, primary screen, Q293 LMP1-TROYcd cells, NF-kB luciferase, uHTS. Q293 LMP1-TROYcd NF-kB luciferase reporter, 4 h. inhibition, % at 10 µM. hit rate 0.98% among 360,000;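 active means compounds whose plate-normalised and pattern-corrected inhibition of the luciferase reporter signal at the single screening dose is 50% or more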
LMP1 NFkB inh: EBV LMP1-driven NF-kappaB luciferase reporter inhibitors, primary screen, cell-based, luminescence, single point. LMP1-induced NF-kappaB luciferase reporter cells. inhibition, % at 12.5 µM. hit rate 0.69% among 350,000. AID 504558, 2011; in the data active means inhibition above about 41%;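 further: 0% = neutral control wells and 100% = reference inhibitor control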
Peg3 prom inh-2: Peg3 promoter reporter inhibitors, retest, confirmation, cell-based, HeLa, luciferase reporter, single concentration. shares compounds with Peg3 prom inh-1. HeLa PEG-Prom luciferase reporter, luminescence, overnight. inhibition, % at 20 µM. hit rate 84% among 1,300;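 active means at 20 µM dose, 40% or more inhibition averaged across four replicates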
* marks the source's active call; other numbers are inactive results; . = no result shown; ! = repeats disagree.

SMILES	TWEAK-Fn14 inh	Shn3 3UTR inh	TRPM1 prom inh	Peg3 prom inh-1	TROY signal inh	LMP1 NFkB inh	Peg3 prom inh-2
COc1cc(NC(=O)c2nccn2C)cc(C(=O)Nc2cccc(C(F)(F)F)c2)c1	-22	12	36	53*!	-30	-25	33
CCn1nc(C)cc1-c1nnc(Sc2ncc([N+](=O)[O-])s2)n1C	17	95*	94*	110*	-6	16	100*
O=C(/C=C/Nc1ccccc1Br)c1ccccn1	104*	90*	76*	90*	84*	74*	87*
COc1cc(C(=O)O/N=C2/C=C(C)C(=O)C=C2C)cc(OC)c1OC	40	22	14	7	22	14	.
NC(=O)CSc1nnc(-c2ccc3c(c2)OCO3)o1	12	-52	-15	-108	-35	-24	.
CCOc1ccc(-n2cc(-c3ccccc3)c3c(N4CCOCC4)ncnc32)cc1	21	79	11	51*	18	15	60*
Cc1cc(C)c2c(N)c(C(=O)Nc3ncc(C)s3)sc2n1	79*	76	88*	101*	5	77*	89*
CN1CCN(C(=S)NC(CC(=O)c2ccccc2)c2ccccc2)CC1 (centres undefined)	-4	68	1	11	-31	1	.
O=C(CCCN1C(=O)/C(=C\c2ccccc2)SC1=S)N1CCOCC1	-13	-58	-15	19	-29	-15	.
COc1ccc(NC(=O)N(C)[C@H]2C[C@H]3c4[nH]c5ccc(-c6cccc(C)c6)cc5c4CCN3C[C@H]2[C@H](C)O)cc1	10	-17	.	92*	-35	5	53*
CC(NC(=O)c1ccco1)C(=O)N1CCN(S(=O)(=O)c2ccccc2C#N)CC1 (centres undefined)	-7	-2	3	6	14	3	.
CCOc1cccc(CN2CCC(CCC(=O)NC3CC3)CC2)c1O	21	-13	-4	3	9	-3	.
Cc1ccc2nc(-c3ccc(SCC(=O)Nc4nnc(C)s4)nc3)[nH]c2c1	25	-24	-3	99*	-49	-11	.
O=C(c1ccoc1)N1CCN(c2cc(-c3ccccc3)nc3cc(-c4ccccc4)nn23)CC1	28	75	.	68*	-7	5	70*
O=C(CSc1ncnc2c1cnn2-c1cccc(Cl)c1)NCC1CCCO1 (centres undefined)	21	-14	5	-35	23	3	.
CC(=O)Nc1ccc(OCC(O)CNC2CCCC2)cc1 (centres undefined)	5	-1	-15	0	-11	-5	.
CCN(CC)c1ccc(/C=C2/C(=O)ON=C2C)cc1	-6	20	9	10	-71	14	.
COc1ccc2cc(C(=O)N3CCN(Cc4ccc5c(c4)OCO5)CC3)[nH]c2c1	6	12	7	-23	16	14	.
NC(=O)c1nsc(C(=O)N(c2ccccc2F)C(C(=O)NCc2ccccc2)c2ccc(O)cc2)c1N (centres undefined)	23	2	-1	75*	13	3	57*
COc1ccc(-n2c(CN3CCN(c4ccccn4)CC3)nc3ccc([N+](=O)[O-])cc3c2=O)c(OC)c1	-2	.	-4	15	15	1	.
N/C(=N\OC(=O)c1cc([N+](=O)[O-])ccc1Cl)c1ccccn1	1	-31	-10	-95	1	3	.
COc1ccc(NC(=O)N(C)C[C@H]2Oc3cc(Br)ccc3S(=O)(=O)N([C@H](C)CO)C[C@@H]2C)cc1	-8	-26	.	4	4	15	.
Cc1ccc(NC(=O)c2cc(S(=O)(=O)NCC3CCCO3)ccc2F)cc1 (centres undefined)	-17	12	.	-13	-6	0	.
CN(c1ccccc1)S(=O)(=O)c1cccc(NC(=O)c2nn(C)c(=O)c3ccccc23)c1	17	54	.	47	32	1	.
CC(CCC(=O)NN)C1CCC2C3CCC4CC(O)CCC4(C)C3CCC12C (centres undefined)	-17	23	9	-19	24	-1	.
SMILES	TWEAK-Fn14 inh	Shn3 3UTR inh	TRPM1 prom inh	Peg3 prom inh-1	TROY signal inh	LMP1 NFkB inh	Peg3 prom inh-2
c1cncc(-c2nc(NCC3COc4ccccc4O3)c3ccccc3n2)c1 (centres undefined)	38	18	-32	58*	25	-4	68*
CCOC(=O)[C@]12CCC=C1N(Cc1ccc(Cl)cc1Cl)C(=O)[C@H](CC(=O)N1CCN(C(=O)c3ccco3)CC1)C2	-20	.	.	.	5	.	.
CN(C)c1ccc(/C=C(\C#N)c2ccccn2)cc1	94*	45	68*	78*	74*	60*	49*
c1ccc(-c2cc(-c3nc4ccccc4[nH]3)c3ccccc3n2)cc1	55*	36	4	81*	23	-15	89*
CC(C)N(C(=O)c1sc2cc([N+](=O)[O-])ccc2c1Cl)C(C)C	-10	14	8	12	-18	14	.
N/C(=N\OC(=O)c1ccc([N+](=O)[O-])cc1Cl)c1ccccn1	94*	17	56	50*	67*	56*	21
COc1ccc(C(C(=O)NCC2CCCO2)N(Cc2cccs2)C(=O)c2snc(C(N)=O)c2N)cc1 (centres undefined)	28	-6	10	51*	10	-3	50*
CCCCN(Cc1ccco1)S(=O)(=O)c1csc(C(N)=O)c1	24	10	5	10	-15	14	.
COC(=O)c1c(NC(C)=O)sc2c1CCCCC2	8	6	4	-8	6	-3	.
Cc1onc(-c2ccc(Cl)cc2Cl)c1-c1csc(N/N=C/c2ccccc2Cl)n1	-16	7	-8	65*	-20	23	37
COc1ccc(N2C(=O)C(=O)/C(=C(/O)c3ccc(C)cc3)C2c2cccnc2)cc1 (centres undefined)	-6	-29	-7	-11	-44	44*	.
COc1ccc2cc(C3(C)NC(=O)N(CC(=O)N4CCCCC4)C3=O)ccc2c1 (centres undefined)	-9	15	-20	11	7	3	.
Cn1cnc([N+](=O)[O-])c1Oc1ccccc1	15	-24	-3	16	3	-3	.
CC1CCCC=CC2CC(OC(=O)CN(C)C)CC2C(O)C=CC(=O)O1 (centres undefined)	41	63	76*	55*	-10	-91	.
COC(=O)c1ccc(CNC(=O)Cn2cnc3c(NCc4ccccc4)ncnc32)cc1	-37	10	2	63*	3	0	47*
CCSC(=S)c1c(C)[nH]n(-c2ccccc2)c1=O	-6	11	-8	-26	-3	1	.

High-throughput results as filed in PubChem BioAssay.
